Targets with a hit are over-represented here; the source holds about 7,900 in all. About 0.6% of all pairs of compound and target were hits. Values without a mark were called inactive.
Legend:
Assay in all cases: log2 fold change, soluble protein after heating vs DMSO (PISA); higher = thermal stabilisation; K562 cells, 10 uM, 30 min; active = over 0.2 and 3.5 SD of the protein, either way, in both replicates (recomputed)
erlotinib = compound: C#Cc1cccc(Nc2ncnc3cc(OCCOC)c(OCCOC)cc23)c1 [erlotinib]
Method in brief: (§1)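 Thermal stability values are relative to control samples and come from duplicates. They are expressed as log2 fold changes. For measurement, K562 cells (2×10^6 cells/mL) received 10 μM compound for 30 min, and aliquots were heated for 3 min over 48°C-58°C, pooled, and extracted at 4°C in PBS with 0.5% NP-40. Soluble protein, the supernatant after 21,000xg for 90 min, was quantified by TMTpro 16plex LC-MS/MS with equalised channel sums.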

[1] = compound: C/C(=N\NC(=O)C1=CC(=CC=C1)S(=O)(=O)N2CCOCC2)/C3=C(C=CC(=C3)Cl)O
Method in brief: as §1

[2] = compound: C1=CC(=C(C=C1Cl)C2=NC3=NC=CN=C3C(=N2)NC4=CC=NC=C4)F
Method in brief: as §1

[3] = compound: C1=CC(=CC=C1C2=NC3=C(N2)C=C(C=C3)C(=O)N)OC4=CC=C(C=C4)Cl
Method in brief: as §1

[4] = compound: C1=CC2=C(C=CC(=C2)/C=C\3/C(=O)NC(=NCC4=CC=CS4)S3)N=C1
Method in brief: as §1

[5] = compound: C1=CC2=NC=CN=C2C=C1/C=C/3\C(=O)NC(=O)S3
Method in brief: as §1

[6] = compound: C1=CC=C(C=C1)C2=NC(=C(N2)C3=CC=NC=C3)C4=CC(=C(C=C4)Cl)O
Method in brief: as §1

[7] = compound: C1=CC=C2C(=C1)C3=NNC4=CC=CC(=C43)C2=O
Method in brief: as §1

[8] = compound: C1CCN(C1)C(=O)NC2=CC=CC(=C2)NC3=NC=C(C(=N3)NCCC4=CN=CN4)Br
Method in brief: as §1

[9] = compound: C1CN(CCC1(CC2=CC=C(C=C2)Cl)N)C3=NC=NC4=C3C=CN4
Method in brief: as §1

IRAK-1-4 Inhibitor I = compound: C1COCCN1CCN2C3=CC=CC=C3N=C2NC(=O)C4=CC(=CC=C4)[N+](=O)[O-] [IRAK-1-4 Inhibitor I]
Method in brief: as §1

ibrutinib = compound: C=CC(=O)N1CCC[C@@H](n2nc(-c3ccc(Oc4ccccc4)cc3)c3c(N)ncnc32)C1 [ibrutinib]
Method in brief: as §1

[10] = compound: CC(=O)c1cnc2ccc(-c3cc(Cl)c(O)c(Cl)c3)nc2c1N[C@H]1CC[C@H](CN(C)C)CC1
Method in brief: as §1

ralimetinib = compound: CC(C)(C)Cn1c(N)nc2ccc(-c3[nH]c(C(C)(C)C)nc3-c3ccc(F)cc3)nc21 [ralimetinib]
Method in brief: as §1

[11] = compound: CC(C)(O)CC(=O)NCCn1ccc2ncnc(Nc3ccc(Oc4cccc(C(F)(F)F)c4)c(Cl)c3)c21
Method in brief: as §1

[12] = compound: CC(C)C1=C2N=C(C=C(N2N=C1)NCC3=CC=CC=C3)NCCCCCCN
Method in brief: as §1

[13] = compound: CC(C)C[C@@H](C=O)NC(=O)[C@H](CC(C)C)NC(=O)[C@H](CC(C)C)NC(=O)OCc1ccccc1
Method in brief: as §1

pinometostat = compound: CC(C)N(C[C@H]1O[C@@H](n2cnc3c(N)ncnc32)[C@H](O)[C@@H]1O)[C@H]1C[C@@H](CCc2nc3cc(C(C)(C)C)ccc3[nH]2)C1 [pinometostat]
Method in brief: as §1

[14] = compound: CC1=C(C(CC(=O)N1)C2=CC=C(C=C2)C(F)(F)F)C(=O)NC3=C(C=C4C(=C3)C=NN4)F
Method in brief: as §1

[15] = compound: CC1=C(C2=C(C=C1)C(=O)C3=CC=CC=C3N2CCCN)C
Method in brief: as §1

UniProt Q13948, sequence (Q13948 whole entry, looked up): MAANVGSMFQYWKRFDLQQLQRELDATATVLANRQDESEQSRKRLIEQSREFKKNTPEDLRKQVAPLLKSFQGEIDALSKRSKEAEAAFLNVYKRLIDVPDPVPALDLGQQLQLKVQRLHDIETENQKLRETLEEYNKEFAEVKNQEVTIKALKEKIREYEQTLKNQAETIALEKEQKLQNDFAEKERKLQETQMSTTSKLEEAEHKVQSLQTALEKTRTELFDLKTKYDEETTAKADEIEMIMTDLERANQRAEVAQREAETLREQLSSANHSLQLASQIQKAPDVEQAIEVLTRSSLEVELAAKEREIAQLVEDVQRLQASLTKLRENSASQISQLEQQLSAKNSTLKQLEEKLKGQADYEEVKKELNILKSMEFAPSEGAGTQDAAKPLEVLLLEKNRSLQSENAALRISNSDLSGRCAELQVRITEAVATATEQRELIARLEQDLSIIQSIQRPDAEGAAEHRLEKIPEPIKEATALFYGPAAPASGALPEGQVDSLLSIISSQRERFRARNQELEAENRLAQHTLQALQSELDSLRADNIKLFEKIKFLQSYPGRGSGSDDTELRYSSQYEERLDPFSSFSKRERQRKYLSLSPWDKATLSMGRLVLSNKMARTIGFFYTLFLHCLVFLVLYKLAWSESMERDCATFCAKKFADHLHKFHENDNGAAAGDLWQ
UniProt Q8IX18, sequence (Q8IX18 whole entry, looked up): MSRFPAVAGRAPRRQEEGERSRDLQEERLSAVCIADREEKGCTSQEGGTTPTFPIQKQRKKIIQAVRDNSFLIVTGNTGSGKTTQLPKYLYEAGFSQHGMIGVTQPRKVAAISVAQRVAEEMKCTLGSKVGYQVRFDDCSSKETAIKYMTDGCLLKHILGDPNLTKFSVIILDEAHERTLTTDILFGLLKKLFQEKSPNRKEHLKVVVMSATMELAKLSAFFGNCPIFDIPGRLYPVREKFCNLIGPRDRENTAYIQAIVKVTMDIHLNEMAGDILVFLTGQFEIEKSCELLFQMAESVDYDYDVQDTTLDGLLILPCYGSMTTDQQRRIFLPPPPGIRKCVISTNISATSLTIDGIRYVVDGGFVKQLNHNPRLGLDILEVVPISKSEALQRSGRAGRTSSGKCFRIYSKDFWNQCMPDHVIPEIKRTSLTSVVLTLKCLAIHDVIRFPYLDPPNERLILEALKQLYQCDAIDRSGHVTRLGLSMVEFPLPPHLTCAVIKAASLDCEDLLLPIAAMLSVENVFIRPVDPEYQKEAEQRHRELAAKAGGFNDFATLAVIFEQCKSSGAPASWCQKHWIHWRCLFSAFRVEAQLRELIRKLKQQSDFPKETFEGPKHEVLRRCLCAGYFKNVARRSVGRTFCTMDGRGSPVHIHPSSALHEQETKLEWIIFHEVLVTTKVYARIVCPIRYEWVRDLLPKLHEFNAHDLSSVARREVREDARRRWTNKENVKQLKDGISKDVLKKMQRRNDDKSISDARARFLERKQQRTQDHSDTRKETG
UniProt O60888, sequence (O60888 whole entry, looked up): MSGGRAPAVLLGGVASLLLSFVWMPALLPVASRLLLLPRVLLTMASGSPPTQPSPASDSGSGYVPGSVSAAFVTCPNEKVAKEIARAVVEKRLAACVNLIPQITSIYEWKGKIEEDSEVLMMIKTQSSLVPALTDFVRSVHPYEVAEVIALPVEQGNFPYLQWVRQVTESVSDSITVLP
UniProt Q9BW60, sequence (Q9BW60 whole entry, looked up): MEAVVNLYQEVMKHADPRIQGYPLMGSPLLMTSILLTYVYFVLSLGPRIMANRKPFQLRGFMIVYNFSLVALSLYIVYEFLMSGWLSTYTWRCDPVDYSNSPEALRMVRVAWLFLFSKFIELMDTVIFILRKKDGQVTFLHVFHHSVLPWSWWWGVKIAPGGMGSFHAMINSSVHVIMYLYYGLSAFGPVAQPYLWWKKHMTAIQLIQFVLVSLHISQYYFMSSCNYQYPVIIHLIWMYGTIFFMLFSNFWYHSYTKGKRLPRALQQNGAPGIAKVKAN
UniProt Q96F86, sequence (Q96F86 whole entry, looked up): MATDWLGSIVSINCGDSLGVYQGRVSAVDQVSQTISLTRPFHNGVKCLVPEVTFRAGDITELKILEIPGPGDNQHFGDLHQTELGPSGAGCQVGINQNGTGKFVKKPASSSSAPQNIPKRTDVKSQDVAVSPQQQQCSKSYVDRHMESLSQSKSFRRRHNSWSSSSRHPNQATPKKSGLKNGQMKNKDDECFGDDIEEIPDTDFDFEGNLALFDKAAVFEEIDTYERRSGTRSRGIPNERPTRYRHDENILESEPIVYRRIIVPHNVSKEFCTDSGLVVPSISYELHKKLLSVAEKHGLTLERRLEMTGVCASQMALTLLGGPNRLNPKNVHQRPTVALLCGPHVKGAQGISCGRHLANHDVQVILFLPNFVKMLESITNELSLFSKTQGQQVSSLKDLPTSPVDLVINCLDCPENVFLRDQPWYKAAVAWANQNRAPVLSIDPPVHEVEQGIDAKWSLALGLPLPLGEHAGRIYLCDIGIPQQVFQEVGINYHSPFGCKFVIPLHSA
UniProt Q16531, sequence (Q16531 whole entry, looked up): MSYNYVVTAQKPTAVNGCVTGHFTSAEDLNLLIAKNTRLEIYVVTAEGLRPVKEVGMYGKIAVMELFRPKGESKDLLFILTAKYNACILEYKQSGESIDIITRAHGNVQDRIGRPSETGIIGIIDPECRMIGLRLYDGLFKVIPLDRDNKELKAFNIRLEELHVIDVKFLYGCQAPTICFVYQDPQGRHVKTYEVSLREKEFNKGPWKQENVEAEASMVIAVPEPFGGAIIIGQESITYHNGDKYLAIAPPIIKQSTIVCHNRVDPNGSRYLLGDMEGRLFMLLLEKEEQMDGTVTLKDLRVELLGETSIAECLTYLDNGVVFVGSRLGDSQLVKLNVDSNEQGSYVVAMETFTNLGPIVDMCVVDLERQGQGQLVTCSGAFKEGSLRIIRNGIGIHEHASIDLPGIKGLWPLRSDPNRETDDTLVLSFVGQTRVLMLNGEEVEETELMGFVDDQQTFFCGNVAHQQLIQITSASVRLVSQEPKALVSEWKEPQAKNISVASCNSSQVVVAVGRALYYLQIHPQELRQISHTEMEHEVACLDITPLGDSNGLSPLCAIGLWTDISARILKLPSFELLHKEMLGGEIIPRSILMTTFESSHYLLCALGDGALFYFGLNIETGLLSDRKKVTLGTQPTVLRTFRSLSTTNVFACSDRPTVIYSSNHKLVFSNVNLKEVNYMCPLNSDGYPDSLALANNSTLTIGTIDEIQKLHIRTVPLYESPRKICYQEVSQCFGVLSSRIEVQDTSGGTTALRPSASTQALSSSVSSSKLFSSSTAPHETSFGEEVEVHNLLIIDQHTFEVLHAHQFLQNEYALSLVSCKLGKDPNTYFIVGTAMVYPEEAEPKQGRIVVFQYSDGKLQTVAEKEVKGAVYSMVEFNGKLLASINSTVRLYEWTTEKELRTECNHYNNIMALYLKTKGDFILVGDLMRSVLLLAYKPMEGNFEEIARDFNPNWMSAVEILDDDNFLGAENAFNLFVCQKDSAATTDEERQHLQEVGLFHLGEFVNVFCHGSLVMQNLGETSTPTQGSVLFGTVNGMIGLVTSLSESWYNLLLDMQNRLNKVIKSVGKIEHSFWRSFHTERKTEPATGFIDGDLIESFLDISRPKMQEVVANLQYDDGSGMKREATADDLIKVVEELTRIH
UniProt P49366, sequence (P49366 whole entry, looked up): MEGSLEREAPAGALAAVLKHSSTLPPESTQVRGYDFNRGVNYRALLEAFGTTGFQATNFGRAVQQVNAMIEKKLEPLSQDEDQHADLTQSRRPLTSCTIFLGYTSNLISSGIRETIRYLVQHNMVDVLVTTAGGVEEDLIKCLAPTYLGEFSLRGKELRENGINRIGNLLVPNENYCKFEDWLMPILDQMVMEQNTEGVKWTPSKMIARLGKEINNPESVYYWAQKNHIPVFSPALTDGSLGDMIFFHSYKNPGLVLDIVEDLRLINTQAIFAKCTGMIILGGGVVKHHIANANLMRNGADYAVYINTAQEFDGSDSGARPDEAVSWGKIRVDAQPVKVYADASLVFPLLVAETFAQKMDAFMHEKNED
UniProt Q8IYI6, sequence (Q8IYI6 whole entry, looked up): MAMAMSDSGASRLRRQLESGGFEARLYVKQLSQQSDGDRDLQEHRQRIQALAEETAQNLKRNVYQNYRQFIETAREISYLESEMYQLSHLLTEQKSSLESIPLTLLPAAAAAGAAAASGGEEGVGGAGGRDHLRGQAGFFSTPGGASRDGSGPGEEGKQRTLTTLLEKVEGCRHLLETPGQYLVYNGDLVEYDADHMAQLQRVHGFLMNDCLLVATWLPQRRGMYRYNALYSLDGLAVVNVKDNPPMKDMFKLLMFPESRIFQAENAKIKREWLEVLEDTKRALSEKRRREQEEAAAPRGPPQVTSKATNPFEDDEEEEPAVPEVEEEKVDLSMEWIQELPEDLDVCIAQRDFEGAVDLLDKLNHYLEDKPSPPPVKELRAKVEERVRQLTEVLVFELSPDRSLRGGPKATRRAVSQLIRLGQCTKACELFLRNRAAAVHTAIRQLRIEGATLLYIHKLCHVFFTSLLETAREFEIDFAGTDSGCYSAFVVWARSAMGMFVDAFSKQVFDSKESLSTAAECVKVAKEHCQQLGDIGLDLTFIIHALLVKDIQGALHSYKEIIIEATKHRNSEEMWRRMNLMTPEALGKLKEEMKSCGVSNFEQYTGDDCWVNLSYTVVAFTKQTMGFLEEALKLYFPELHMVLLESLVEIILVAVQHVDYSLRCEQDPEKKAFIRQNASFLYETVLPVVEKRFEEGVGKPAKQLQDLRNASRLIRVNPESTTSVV
UniProt Q9NSI2, sequence (Q9NSI2 whole entry, looked up): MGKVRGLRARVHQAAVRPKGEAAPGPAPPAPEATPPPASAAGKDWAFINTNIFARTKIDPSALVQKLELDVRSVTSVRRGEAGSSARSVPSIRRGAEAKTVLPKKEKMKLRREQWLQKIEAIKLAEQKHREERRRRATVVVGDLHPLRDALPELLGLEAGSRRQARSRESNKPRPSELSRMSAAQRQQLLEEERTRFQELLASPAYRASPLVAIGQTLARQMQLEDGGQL

Target	log2 fold change (erlotinib)	log2 fold change [1]	log2 fold change [2]	log2 fold change [3]	log2 fold change [4]	log2 fold change [5]	log2 fold change [6]	log2 fold change [7]	log2 fold change [8]	log2 fold change [9]	log2 fold change (IRAK-1-4 Inhibitor I)	log2 fold change (ibrutinib)	log2 fold change [10]	log2 fold change (ralimetinib)	log2 fold change [11]	log2 fold change [12]	log2 fold change [13]	log2 fold change (pinometostat)	log2 fold change [14]	log2 fold change [15]
EXOC8 (UniProt Q8IYI6)	0.048	0.144	-0.042	-0.056	0.05	0.017	-0.012	0.001	-0.053	-0.054	-0.094	-0.001	0.014	0.049	-0.128	-0.317 (active)	-0.032	0.051	0.026	-0.002
CYP51A1 (UniProt Q16850)	-0.09	0.019	-0.248	-0.002	0.007	0.018	-0.096	0.089	0.014	0.137	-0.129	0.039	-0.028	0.064	0.245	0.782 (active)	0.07	0.045	-0.013	-0.006
ELOVL1 (UniProt Q9BW60)	-0.022	0.019	-0.01	-0.059	0.036	0.011	0.069	-0.11	-0.124	0.014	0.079	-0.006	0.018	0.029	-0.197	-0.628 (active)	0.036	0.063	0.016	0.099
DBT (UniProt P11182)	-0.041	-0.019	-0.021	0.049	-0.03	0.038	0.099	-0.01	-0.006	-0.065	-0.004	0.019	0.021	0.109	0.006	0.027	0.023	0.002	0.015	0.352 (active)
CUTA isoform 2 (UniProt O60888)	-0.01	-0.066	0	0.033	0	0.003	0.091	-0.054	-0.1	-0.105	0.074	-0.018	0.085	-0.046	-0.104	0.038	-0.09	-0.009	0.005	0.15
EEF1G isoform 2 (UniProt P26641)	-0.051	0.062	-0.009	-0.016	-0.036	-0.021	0.083	0.012	0.001	-0.031	-0.02	-0.083	0.044	0.059	0.006	-0.067	-0.024	0.042	-0.015	0.017
EEF1D isoform 2 (UniProt P29692)	0	0.031	0.016	-0.028	0.025	0.02	-0.03	0.021	0.048	-0.055	-0.038	-0.039	0.012	0.026	-0.006	-0.051	0.029	0.065	0.002	0.039
DSN1 (UniProt Q9H410)	0.07	0.042	-0.002	0.024	-0.019	-0.009	-0.018	0.006	0.004	-0.091	-0.143	-0.038	-0.041	-0.131	-0.055	-0.106	0.004	-0.037	-0.036	-0.045
DDB1 (UniProt Q16531)	-0.03	0.006	0.009	0.022	0.003	0.014	-0.019	-0.032	0.018	0.04	0.038	0.026	0.002	-0.053	-0.008	0.071	-0.017	-0.03	0.022	-0.001
EHBP1L1 (UniProt Q8N3D4)	-0.005	0.088	0.06	-0.005	0.057	0.026	-0.013	-0.03	-0.1	-0.116	-0.044	-0.054	-0.077	0.083	-0.001	-0.034	0.05	0.086	-0.049	0.028
EDC3 (UniProt Q96F86)	-0.023	0.156	0.009	0.043	-0.007	-0.227	-0.024	-0.057	-0.195	-0.376 (active)	-0.029	-0.082	-0.643 (active)	0.013	-0.117	-0.223	0.019	0.011	0.039	-0.049
DHX40 (UniProt Q8IX18)	0.019	0.05	-0.008	0.071	0.044	0.092	-0.046	-0.034	-0.071	-0.038	0.047	-0.04	-0.069	-0.036	-0.07	-0.075	-0.038	0.047	0.061	0.096
FAM207A (UniProt Q9NSI2)	-0.082	-0.092	-0.039	-0.032	-0.204	-0.018	-0.027	0.006	-0.159	-0.054	-0.043	-0.082	0.057	0.123	-0.033	-0.066	0.088	0.024	0.005	0.038
DBNL isoform 3 (UniProt Q9UJU6)	0.06	0.024	0.034	-0.063	-0.012	0.146	-0.008	-0.004	-0.084	-0.066	-0.075	-0.122	0.006	-0.015	-0.132	-0.136	-0.007	-0.044	-0.02	-0.066
CUX1 isoform 2 (UniProt Q13948)	-0.025	0.017	0.012	0.036	0.014	-0.031	-0.043	0.009	-0.009	-0.031	0.042	0.017	-0.032	0.036	-0.101	0.045	0.042	0.055	0.013	0.049
DHPS (UniProt P49366)	0	-0.01	0.088	-0.002	-0.034	0.033	0.024	-0.004	-0.007	0.021	0.011	-0.004	0.02	-0.04	-0.043	0.047	-0.012	-0.095	0.008	-0.027

From the supplement of paper PMC10849652
